12-LOX inh = Primary qHTS assay for inhibitors of human arachidonate 12S-lipoxygenase (ALOX12): Round 2. purified 12hLO, xylenol orange hydroperoxide absorbance. Polyunsaturated fatty acid lipoxygenase ALOX12 (Homo sapiens), P18054. Potency, µM (doses to about 108 µM), for the others: at the highest dose activity change, negative = inhibition, actives largely listed as inhibitors. actives 1.1% (n = 580,000); also: potency is read from the fitted curve at half-maximal effect
Target sequence (P18054 whole entry, looked up): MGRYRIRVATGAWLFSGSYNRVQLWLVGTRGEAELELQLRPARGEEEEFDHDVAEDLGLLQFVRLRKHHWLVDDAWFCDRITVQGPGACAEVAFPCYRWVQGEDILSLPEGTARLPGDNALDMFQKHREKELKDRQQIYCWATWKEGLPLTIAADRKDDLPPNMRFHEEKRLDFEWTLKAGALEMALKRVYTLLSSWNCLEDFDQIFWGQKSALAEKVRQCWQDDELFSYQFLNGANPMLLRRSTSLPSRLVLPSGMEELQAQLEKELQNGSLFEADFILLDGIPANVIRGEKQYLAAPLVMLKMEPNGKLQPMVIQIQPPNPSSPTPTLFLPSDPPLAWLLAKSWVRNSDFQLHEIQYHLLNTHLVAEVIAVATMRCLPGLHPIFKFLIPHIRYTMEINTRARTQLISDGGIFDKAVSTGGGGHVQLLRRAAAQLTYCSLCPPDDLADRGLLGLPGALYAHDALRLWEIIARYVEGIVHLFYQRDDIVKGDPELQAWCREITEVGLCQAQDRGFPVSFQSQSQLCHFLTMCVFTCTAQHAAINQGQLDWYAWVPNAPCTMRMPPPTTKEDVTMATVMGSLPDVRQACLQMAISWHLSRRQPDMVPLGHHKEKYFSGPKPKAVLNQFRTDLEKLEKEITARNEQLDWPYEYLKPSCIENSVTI
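Hydroperoxide product was detected by ferrous iron/xylenol orange as the 573 to 405 nm absorbance ratio. Arachidonic acid at 40 uM (final) was turned over for 30 min at room temperature by 150 nM human 12hLO, pH 7.0 Hepes buffer, after 15 min compound preincubation.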
HT1080 IDH1KD tx = qHTS for induction of synthetic lethality in tumor cells producing 2HG: qHTS for the HT-1080-IDH1KD cell line; Potency, µM (doses to about 46.1 µM), for inactives: at the top dose activity, negative = toxicity, most hits filed as cytotoxic; HT-1080 IDH1 knockdown viability, ATP luminescence, 48 h; actives 2% (n = 360,000);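 also: potency is read from the fitted curve at half-maximal effect; 0% = DMSO wells and -100% = cell-free medium wells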
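Viability of IDH1-knockdown HT-1080 fibrosarcoma cells was assessed by CellTiter-Glo after 48 h at 37 °C with titrated compound; concentration-effect curves were classified by fit quality and response size.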
TDP1 cell CPT = qHTS for Inhibitors of human tyrosyl-DNA phosphodiesterase 1 (TDP1): qHTS in cells in presence of CPT. chicken DT40 Tdp1-/-;hTDP1 cells + 20 nM CPT, ATP luminescence, 48 h. Potency, µM (titrated, usually from 46.2 µM), inactives show at the highest dose activity change, negative = growth inhibition, hits mostly inhibitors. actives 12% (n = 420,000). AID 686979, 2013; also: potency is read from the fitted curve at half-maximal effect; nearly all actives have a fitted effect of over 55% in size
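Cell growth measured by CellTiter-Glo luminescence after a minimum 48 h, 37 C compound exposure with 20 nM CPT in Tdp1-knockout DT40 cells stably expressing hTDP1, seeded 400/well; qHTS titration format.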
TDP1 cell noCPT = qHTS for Inhibitors of human tyrosyl-DNA phosphodiesterase 1 (TDP1): qHTS in cells in absence of CPT; Potency, µM (titrated, usually from 46.2 µM), for the others: top-dose activity change, negative = growth inhibition, hits mostly inhibitors; AID 686978, 2013; DT40 Tdp1-/- hTDP1 cells, no CPT, ATP luminescence, 48 h; actives 15% (n = 420,000); also: potency is read from the fitted curve at half-maximal effect; nearly all actives have a fitted effect of over 55% in size
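Stably hTDP1-transfected Tdp1-null chicken DT40 cells were treated with library compounds minus camptothecin and grown for at least 48 hr at 37 °C, after which cellular ATP was quantified by luminescence.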
IL-1B inflam inh = qHTS for Inhibitors of Inflammasome Signaling: IL-1-beta AlphaLISA Primary Screen; THP-1 LPS/ATP IL-1B secretion, AlphaLISA, 16 h; hits give low values; activity change, % at 57.5 µM; actives 4.7% (n = 360,000); in the data active = activity change below about -50%; inconclusive = mostly about -30% to -49%
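Secreted IL-1B measured by AlphaLISA bead assay after 16 h compound exposure of THP-1 cells; compounds (final up to 57.5 uM) added 1 h before LPS (250 ng/mL) and ATP (1.25 mM) stimulation; lower signal means less secretion.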
HT1080NT lethal = qHTS for induction of synthetic lethality in tumor cells producing 2HG: qHTS for the HT-1080-NT fibrosarcoma cell line; HT-1080-NT fibrosarcoma viability, CellTiter-Glo ATP luminescence, 48 h; Potency, µM (highest dose often 46.1 µM), for the others: at the highest dose activity, negative = less viability, most hits filed as cytotoxic; actives 1.6% (n = 360,000);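 also: NT is the 2HG producing partner of a matched IDH1 knockdown line; potency is read from the fitted curve at half-maximal effect; 0% = DMSO-treated cells and -100% = media-only wells without cells; nearly all actives have a fitted effect of over 55% in size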
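Toxicity toward the 2HG-producing NT line was scored as %Activity, normalised to DMSO and no-cell wells, from CellTiter-Glo luminescence after 48 hours' treatment.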
An asterisk follows results filed as active; i = inactive; ? = inconclusive; nt = not tested or not shown; ! = not confirmed by another sample; [ ] = another dose, or the depositor's remark. The full list was thinned out, with hits kept by preference. Unless noted, calls follow the shape of the dose curve; as a rule, active = well fitted curve in the direction sought with a large enough effect; inconclusive = small, poorly fitted or top-dose-only effect, or another doubt; inactive = no such curve, though single readings can be large; an effect the other way counts as inactive or inconclusive. Unless noted, % is scaled to controls: 0 for no effect and ±100 for the full control effect.

SMILES	12-LOX inh	HT1080 IDH1KD tx	TDP1 cell CPT	TDP1 cell noCPT	IL-1B inflam inh	HT1080NT lethal
COC(=O)NC(=S)Nc1ccccc1NC(=S)NC(=O)OC	28%	nt	21µM*!	?	18	nt
CCCC(CCC)C(=O)OC[N+](C)(C)CCOC(=O)C(O)(c1ccccc1)C1CCCC1 (stereo not drawn)	-8%	1%	?	12µM*	?	4%
Cc1cc(OCC(=O)N2CCN(Cc3nc(N)c4ccccc4n3)CC2)ccc1C(C)C	26%	nt	nt	nt	nt	nt
COC(=O)C1=C(c2ccc(F)cc2OCc2ccccc2)C[C@@H]2CC[C@H]1N2C(=O)NCC1CC1	4%	-1%	7.3µM*	8.2µM*	-19	0%
O=P(Nc1cccnc1)(Oc1ccccc1)Oc1ccccc1	-3%	0%	21%	-11%	-7	-5%
Cc1noc(C)c1S(=O)(=O)N1[C@H]2CC[C@@H]1c1cnc(-c3ccccc3)nc1C2	6%	nt	nt	nt	nt	nt
COC(=O)[C@H](Cc1ccccc1)N(Cc1ccccc1)S(=O)(=O)N(Cc1ccccc1)[C@@H](Cc1ccccc1)C(=O)OC	-5%	2%	23µM*	12µM*	30	2%
Nc1nc(F)nc2c1ncn2[C@@H]1O[C@H](CO)[C@@H](O)[C@@H]1O	5%	?	0.21µM*	0.16µM*	82	?
CCCCC[C@H]1CCCCC[C@@H](O)C[C@@H](O)[C@@H](O)/C=C/C(=O)O1	-26%	-12%	10µM*	9.2µM*	-1	-20%
O=C(COc1ccc2ccccc2c1)N1CCN(C2CCN(Cc3ccccc3)CC2)CC1	-15%	-2%	16µM*	?	-19	-23%
COc1ccc(/C=C/c2nc(-c3ccccc3O)n(-c3ccccc3)n2)cc1OC	2%	nt	10µM*	10µM*	nt	nt
O[C@H]1[C@H](NC2CCOCC2)[C@@H](C2CCCCC2)C[C@H]1O	-3%[176 µM]	nt	nt	nt	nt	nt
CCc1cnc(N2CCC3(CC2)C(=O)Nc2cc(Oc4ccccc4)c(OC)cc23)nc1	-12%[176 µM]	nt	nt	nt	nt	nt
O=[S+]1([O-])NCC2(CCN(CC3CCCC3)C2)Oc2ncccc21 (stereo not drawn)	8%[6.33 µM]	nt	nt	nt	nt	nt
O=C1CC(N2CCC(n3c(=O)[nH]c4ccccc43)CC2)C(=O)N1Cc1ccccc1 (stereo not drawn)	0%	0%	-4%	-10%	-12	2%
O=C(NCCNC(=O)c1cn(Cc2ccccc2)c2ccccc12)c1ccncc1	-8%	nt	nt	nt	nt	nt
CCCCCCC(=O)O[C@H]1CC[C@H]2[C@@H]3CC[C@H]4CC(=O)C=C(C)[C@]4(C)[C@H]3CC[C@]12C	nt	nt	3%	?	nt	nt
CCNC(=O)C1OC(n2cnc3c(N)ncnc32)C(O)C1O (stereo not drawn)	142%	?	6%	-5%	?	?
CC(=O)c1cccc(NC(=O)c2cc3c(s2)-c2c(C)cccc2OC3)c1	?	nt	?	16µM*	nt	nt
O=C1NCN(c2ccccc2)C12CCN(C(c1ccccc1OC(F)(F)F)c1nnnn1Cc1ccccc1)CC2 (stereo not drawn)	?	2%	?	-86%	0	9%
CC(C)(C)NS(=O)(=O)c1cccc(S(=O)(=O)c2cccc(S(=O)(=O)NC(C)(C)C)c2)c1	nt	?	23µM*	?	-19	?
CC(C)C1C(=O)O[C@@H]2CCN3CC=C(COC(=O)[C@](C)(O)[C@]1(C)O)[C@H]23 (stereo partly drawn)	1%	nt	nt	nt	nt	nt
Cc1oc(-c2ccc(Cl)cc2)nc1CN1CCC(C(=O)NCCCN2CCN(c3cccc(Cl)c3)CC2)CC1	?	nt	5.2µM*	2.6µM*	nt	nt
CCCCn1c(=O)c(C(=O)Nc2ccccc2N)c(O)c2ccccc21	i	6%	?	23µM*	28	-1%
O=C(Cn1ncn2c(cc3cc(F)ccc32)c1=O)N1CCC2(CC1)OCCO2	-16%	9%	-7%	13%	4	7%
SMILES	12-LOX inh	HT1080 IDH1KD tx	TDP1 cell CPT	TDP1 cell noCPT	IL-1B inflam inh	HT1080NT lethal
CCN(CC)C(=O)c1ccc(NC(=O)Nc2ccccc2F)cc1	0%	5.2µM*	4.6µM*	9.2µM*	-15	7.3µM*
CCOc1cc2[nH]c(=O)n(CCCCC(=O)N3CCN(c4cccc(Cl)c4)CC3)c(=O)c2cc1OCC	8%	nt	2.3µM*	5.2µM*	nt	nt
Cc1ccccc1-n1c(/C=C/c2ccc(O)cc2)nc2ccccc2c1=O	?	nt	9.2µM*	5.8µM*	nt	nt
Cc1ccc(C(C)C)c(OCCn2c(=O)oc3ccccc32)c1	27%	-9%	29µM*	?	-3	-3%
C=CCn1c(O)c(C(C)=Nc2cccc(C(=O)O)c2)c(=O)[nH]c1=O	0%	17%	0%	-1%	8	7%
COc1cc(CCN)c(OC)cc1C	0%	nt	nt	nt	nt	nt
CCOP(=O)(Nc1ccc2c(c1)C(=NNC(N)=S)c1ccccc1-2)OCC	22µM*	?	18µM*	9.2µM*	0	?
CC[C@@]1(O)CC(O)c2c(cc3c(c2O)C(=O)c2c(O)ccc(O)c2C3=O)C1C(=O)OC (stereo partly drawn)	nt	nt	-20%	-16%	nt	nt
Oc1cc(O)cc(/C=C/c2ccc(O)cc2O)c1	nt	?	?	?	-4	?
c1cnc(OCCN2CC2)cn1	12%	-6%	8.2µM*	13µM*	-2	-3%
O=c1c2ccccc2nc(/C=C/c2ccccc2)n1-c1ccc(O)cc1	8%	?	?	23µM*	?	?
Cc1oc(-c2cccc(Cl)c2)nc1CN1CCC(C(=O)NC(C)c2ccccc2)CC1 (stereo not drawn)	?	nt	4.1µM*	4.6µM*	nt	nt

Screens (PubChem)
